Assay outcomes from PubChem BioAssay.
D1 antagonist: antagonists of human D1 dopamine receptor; HEK293 TREx D1 cells, calcium flux, dopamine EC80; active compounds read low; P21728; 360,000 tested, 3.2% active; activity change, negative = inhibition, % at 10 µM; in the data active = activity change below about -30%
Target sequence (P21728 whole entry, looked up): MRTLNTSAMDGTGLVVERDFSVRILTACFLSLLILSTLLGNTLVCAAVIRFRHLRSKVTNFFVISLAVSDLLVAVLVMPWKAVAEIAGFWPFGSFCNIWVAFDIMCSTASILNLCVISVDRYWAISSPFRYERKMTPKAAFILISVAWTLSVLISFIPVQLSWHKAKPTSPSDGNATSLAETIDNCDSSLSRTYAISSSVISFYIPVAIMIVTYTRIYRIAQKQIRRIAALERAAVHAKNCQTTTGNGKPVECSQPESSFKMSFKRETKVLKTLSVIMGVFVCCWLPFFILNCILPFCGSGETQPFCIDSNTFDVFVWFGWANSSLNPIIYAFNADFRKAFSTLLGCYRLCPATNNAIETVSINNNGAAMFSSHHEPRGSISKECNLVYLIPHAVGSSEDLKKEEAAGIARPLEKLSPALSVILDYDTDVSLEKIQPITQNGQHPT
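Kinetic fluorescence of a calcium dye serves as the read-out. D1-expressing Hek293 Trex cells, induced overnight at 30 C, are exposed to compound for 180 s before an EC80 dopamine addition, then read 180 s further.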
D1 ag: activates the human D1 dopamine receptor. P21728. HEK293 T-REx D1 cells, calcium flux, agonist mode. activation, % at 2 µM. 360,000 tested, 1% active
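Tetracycline-induced HEK293 TREx D1 cells, force-coupled to calcium signalling, were dye-loaded with a no-wash calcium kit. Compound was pin-added after a 10 s baseline. Fluorescence was read kinetically at 1 cycle/s for 180 s, with calcium rises flagged as agonism.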
TRHR enhancer: allosteric enhancers of human TRH receptor; P34981; TRHR cells, fluo-8 calcium fluorescence, EC20 TRH enhancement; enhancement, % at 2 µM; 360,000 tested, 0.66% active; in the data active = enhancement above about 30%
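Enhancer read-out: after compound pinning and an initial kinetic agonist-mode read, an EC20 of TRH (10 nM final) was injected and fluo-8 calcium signal (Ex 480/Em 530) followed at 1 s/cycle for 100 cycles in TRHR-expressing cells.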
D1 PAM: human D1 dopamine receptor positive modulation; P21728; HEK293 TREx D1 cells, calcium flux, dopamine EC20 potentiation; potentiation, % at 10 µM; 360,000 tested, 0.036% active; AID 504651; in the data active = potentiation above about 30%
TRHR agonist: activates the human TRH receptor. P34981. TRHR cells, calcium flux fluo-8, FDSS agonist mode. activation, % at 2 µM. 360,000 tested, 0.18% active. AID 493084
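Steps: seed TRHR cells overnight; add fluo-8 no-wash Ca dye, RT 30 min–1.5 h; record 10 s baseline; pin-transfer compounds; monitor fluorescence 1 cycle/s for the agonist window. Calcium increases flag candidate agonists.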
Of the large screens only hits and unclear results are named; the others gave an inactive call. Hits are enriched below; roughly 4.6% of the tested compounds scored in any of these assays. Cut-off read from the data, not from the text of the source, unless noted: active = activation above about 30%; inactive = the rest.

O=C(/C=C/c1ccc(Cl)cc1Cl)NC(=S)Nc1ccccn1	D1 antagonist -44.1
COc1ccccc1-c1nc2cc(NC(=O)c3ccccc3Cl)ccc2o1	none
CCOC(=O)c1ccccc1NC(=O)COC(=O)C1CCN(S(=O)(=O)c2ccccc2C(=O)OC)CC1	none
O=S(=O)(NCC(c1ccco1)N1CCN(c2ccccc2F)CC1)c1ccc(F)cc1 (stereo unspecified)	none
COc1cc(Cl)c(C)cc1NC(=O)c1nn(-c2ccc(C)cc2)c(=O)n(C)c1=O	D1 antagonist -97.8
Cc1ccc(-n2[nH]c(C)c(C=Nc3ccc(Br)cn3)c2=O)cc1	D1 antagonist -33
Cc1ccc(C(CC(=O)c2ccc(Cl)cc2)C(=O)O)cc1 (stereo unspecified)	none
COc1ccc(OC)c(-n2c(C)ccc2-c2ccc(S(C)(=O)=O)cc2)c1	D1 antagonist -69
CCOc1ccc(NC(=O)CC2C(=O)N(c3ccc(C)cc3)C(=O)N2Cc2ccc(OC)cc2)cc1 (stereo unspecified)	TRHR enhancer 45
CCOc1ccc(/C=C/c2nc3ccccc3n2S(=O)(=O)c2ccc(Br)cc2)cc1	none
CSCC[C@H](NS(=O)(=O)c1ccc(C(C)=O)cc1)c1nnc2ccccn12	none
COc1ccc(NC(=O)c2cc(-c3ccccc3)on2)cc1OC	none
Cc1nnc(N2C(=O)C(=O)/C(=C(/O)c3ccc4c(c3)OCCO4)C2c2ccc([N+](=O)[O-])cc2)s1 (stereo unspecified)	none
Cc1ccc(OCC(=O)NNC(=S)NC(=O)C2CCCCC2)c(C)c1	D1 ag 47
CC1CC(C)CN(C(=O)C2CCN(S(=O)(=O)c3ccc4c(c3)CC(C)N4C(=O)C3CC3)CC2)C1 (stereo unspecified)	D1 antagonist -45
CCSc1nnc(NC(=O)C2C3C=CC(C3)C2C(=O)O)s1 (stereo unspecified)	D1 antagonist -46
CCOc1ccc(NC(=O)c2cnn3c2NC(c2cccc(OC)c2)=CC3c2ccccc2)cc1 (stereo unspecified)	none
Cc1ccc(NC(=O)c2cc(-c3cccs3)nc3ccccc23)nc1	D1 antagonist -48.2
CN(CCOc1ccccc1)S(=O)(=O)c1ccc2oc3ccccc3c2c1	D1 antagonist -43, D1 ag 40
COc1ccc2oc(=O)c(C(=O)N3CCN(c4ccccc4)CC3)cc2c1	D1 antagonist -41
COc1ccc(C(=O)c2cn(CC(=O)Nc3ccc4c(c3)OCCO4)c3ccc(OC)cc3c2=O)cc1	none
O=C(NCC1CCCO1)c1cccc(NC(=O)c2ccccc2)c1 (stereo unspecified)	D1 antagonist -31
C/C=C1\C(OC2OC(CO)C(O)C(O)C2O)OC=C(C(=O)OC)C1CC(=O)OCC1C(C)C(OC(=O)CC2C(C(=O)OC)=COC(OC3OC(CO)C(O)C(O)C3O)/C2=C\C)CC1C(CO)CO (stereo unspecified)	D1 antagonist -31.2
CN(c1ccccc1)S(=O)(=O)c1cccc(NC(=O)CCNC(=O)c2ccccc2)c1	D1 antagonist -43
Oc1ccccc1CNCC12CC3CC(CC(C3)C1)C2	D1 ag 53
O=C(COc1ccc2ccccc2c1Br)Nc1cccnc1	D1 antagonist -42
Cc1ccccc1CNC(=O)CN(c1cccc(C)c1C)S(C)(=O)=O	none
O=C1CC(c2ccccc2)C(C(=O)Nc2ccccc2F)N1 (stereo unspecified)	D1 antagonist -32
CCc1nnc(SCc2ccc(F)cc2Cl)c2cc3sc(C)cc3n12	none
O=C(Cn1nc(Cc2ccncc2)c2ccccc2c1=O)Nc1cccc(C(F)(F)F)c1	none
CC(=O)c1ccc(NC(=O)CC(c2cccs2)N2Cc3ccccc3C2=O)cc1 (stereo unspecified)	none
CCN1CCN(C(=O)c2ccc3c(c2)N(Cc2ccc(Cl)cc2)C(=O)c2ccccc2S3=O)CC1 (stereo unspecified)	none
COC(=O)[C@H](Cc1ccccc1)NC(=O)NCCc1ccc(OC)cc1	none
COc1ccc(-n2nc(C(=O)Nc3cccc(Cl)c3)c3c4ccccc4n(C)c3c2=O)cc1Cl	D1 antagonist -32
CCOc1ccc(CN(C(=O)c2cc(=O)c3cc(Cl)ccc3o2)C2CCS(=O)(=O)C2)cc1 (stereo unspecified)	none
c1cncc(-c2ccnc3ncnn23)c1	TRHR enhancer 33
O=C(CSc1ncc2c(n1)-c1ccccc1N(Cc1ccc(F)cc1)S2(=O)=O)c1ccc(Cl)cc1	none
CCOC(=O)CSc1nc2nc(C)cc(C)n2n1	none
COc1cc(C(=O)NCc2ccc3c(c2)CCN3C(=O)c2ccc(Cl)cc2)cc(OC)c1OC	none
Cc1cccc2sc(N(CCCN(C)C)C(=O)CN3C(=O)c4ccccc4C3=O)nc12	D1 ag 33.1
